# Measured values taken from the supplement of paper PMC9948646.
# Unmarked numbers belong to inactive results.
# System: gramicidin D channels in DC22:1PC lipid vesicles (bilayer-modifying potency)
# Assay: initial Tl+ fluorescence quench rate relative to no-drug control (NormRate, gramicidin monomer-dimer shift) (ratio (fold of control)); higher = stronger bilayer-modifying effect (equilibrium shifted toward conducting dimers), active = 1.5 or more
# Conditions: 10 µM; lipid concentration 50 µM; temperature: 25 °C
# Description: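 Stopped-flow fluorescence quench assay: ANTS-loaded DC22:1PC large unilamellar vesicles doped with gramicidin D (1:2000), 50 µM lipid, equilibrated 10 min with 10 µM drug (0.1% DMSO), mixed with Tl+ quench buffer at 25°C. Initial quench rate (Tl+ influx) was fitted with a modified stretched exponential and normalised to the no-drug control rate (NormRate); duplicates from two independent LUV preparations (triplicates for 7 drugs).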
row,Structure (SMILES),initial Tl+ fluorescence quench rate
1,O=C(N[C@H](Cc1ccccc1)C(=O)Nc1ccccc1N1CCOCC1)c1cccs1,1.21
2,Cc1ccc(C(=O)Nc2ccc(S(=O)(=O)O)c3cc(S(=O)(=O)O)cc(S(=O)(=O)O)c23)cc1NC(=O)c1cccc(NC(=O)Nc2cccc(C(=O)Nc3cc(C(=O)Nc4ccc(S(=O)(=O)O)c5cc(S(=O)(=O)O)cc(S(=O)(=O)O)c45)ccc3C)c2)c1,2.56 (active)
3,COc1cccc(-c2cc3c(Nc4cccnc4)nccc3[nH]2)c1,1.5
4,Cc1ccc(NC(=O)c2cc(S(=O)(=O)NC(C)(C)C)ccc2C)nc1,1.21
5,CC1=NN(c2nc3ccccc3s2)C(=O)[C@@H]1Cc1cccc2ccccc12,2.18 (active)
6,N#CCN(CCCCN1CCN(c2ccc(F)cc2)CC1)C(=O)OCc1ccccc1,1.5
7,Cc1cnc(CCNC(=O)c2cc(-c3ccc(Cl)cc3)cs2)[nH]1,1.34
8,O=C([C@@H](Cc1c[nH]c2ccccc12)NS(=O)(=O)c1ccc(Cl)cc1)N1CCCCC1,4.26 (active)
9,Cc1nc(-c2ccccn2)nc(NCCc2ccc(S(C)(=O)=O)cc2)c1Cl,1.13
10,CCOc1ccccc1C(=O)Nc1cccc(-c2nc3ncccn3c2C)c1,1.48
11,COc1nc2ccc(Br)cc2cc1[C@@H](c1ccccc1)[C@@](O)(CCN(C)C)c1cccc2ccccc12,6.48 (active)
12,Cc1cc(C(=O)Nc2cnn(Cc3ccc(Cl)cc3Cl)c2)no1,1.1
13,FC(F)(F)c1cnc(Sc2nnc(-c3ccncc3)o2)c(Cl)c1,1.23
14,C[C@H]1CCCN(C(=O)[C@H](C)Nc2cc(Cl)ccc2N2CCOCC2)C1,1.23
15,Cc1ccc2oc(-c3cc(NC(=O)Cc4ccccc4)ccc3Cl)nc2c1,1.18
16,c1ccc(-c2nc(NC3CCCCC3)cc(C3CC3)n2)nc1,1.76 (active)
17,Cc1ccc(S(=O)(=O)n2cc(-c3ccnc(N)c3)c3cc(Br)cnc32)cc1,2.5 (active)
18,Cc1nn(C(=O)Nc2cccc(C(F)(F)F)c2)c(C)c1Sc1ncccn1,2 (active)
19,O=C(Nc1nc(-c2ccccn2)cs1)c1cncn1-c1ccccc1,1.1

row,Structure (SMILES),initial Tl+ fluorescence quench rate
1,O=C(C1CCN(c2cc(-n3cccc3)ncn2)CC1)N1CCc2ccccc2C1,1.45
2,CNCC[C@H](Oc1ccc(C(F)(F)F)cc1)c1ccccc1,1.41
3,CC(C)n1nc(-c2cc3c(Cl)cccc3[nH]2)c2c(N)ncnc21,3.74 (active)
4,COc1cc(C2=NCCN2)cc2cc(-c3ccc(C4=NCCN4)cc3)oc12,1.1
5,Nc1ccc2ncnc(Nc3ccc(OCc4cccc(F)c4)c(Cl)c3)c2c1,2.58 (active)
6,O=C(Nc1nnc(S)s1)c1cc(Br)ccc1Cl,1.2
7,CC1=Nc2ccc(Cl)cc2[C@H](c2ccccc2)N1CCNC(=O)CN(C)C,1.07
8,COc1cc(C2=NCCN2)ccc1-n1cc(-c2cccc(C3=NCCN3)c2)nn1,1.15
9,COC(=O)c1ccc(F)cc1NS(=O)(=O)c1cccc(-c2cnn(Cc3ccccc3)c2)c1,1.25
10,c1cc(C2=NCCN2)cc(-c2cc(-c3ccc(C4=NCCN4)cc3)no2)c1,1.17
11,CCc1ccc([C@@H](NCc2nc(N)nc(N(C)C)n2)C(C)C)cc1,1.08
12,Brc1cncc(-c2cc(NCCCn3ccnc3)nc(-c3ccccc3)n2)c1,2.73 (active)
13,c1cncc(NCc2ccc(-c3cc4ccncc4cc3OC3CCNCC3)s2)c1,1.32
14,Cc1noc(C)c1C(=O)N1CCC[C@@H](c2[nH]c3c(C)cccc3c2-c2ccncc2)C1,1.73 (active)
15,CCc1nc2ccccc2n1C[C@H](O)COc1cc(C)ccc1Cl,2.91 (active)
16,CC(C)(C)c1cc(C(=O)N2CCN(c3nccnc3C#N)CC2)n(Cc2ccccc2)n1,1.21
17,Nc1ncnc2c1c(Cc1cccc3ccccc13)nn2CC1CCNCC1,1.15
18,COc1cccc(OC)c1C(=O)Nc1ccc(Cl)c(-c2nc3ccccc3s2)c1,3.12 (active)
